Bioassay records deposited in PubChem BioAssay by University of Kansas High Throughput Screening Laboratory.
mHTT-CaM PPI inh: mutant huntingtin-calmodulin interaction inhibitors – biochemical, AlphaScreen, primary screen; AID 1671202, 2021; P42858; inhibition, % at 15 µM; AlphaScreen His-mHTT/GST-CaM binding, luminescence; hit rate 3.6% among 190,000;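 also: 0% = both proteins with DMSO and 100% = one protein alone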
Target sequence (P42858 whole entry, looked up, stated change not applied): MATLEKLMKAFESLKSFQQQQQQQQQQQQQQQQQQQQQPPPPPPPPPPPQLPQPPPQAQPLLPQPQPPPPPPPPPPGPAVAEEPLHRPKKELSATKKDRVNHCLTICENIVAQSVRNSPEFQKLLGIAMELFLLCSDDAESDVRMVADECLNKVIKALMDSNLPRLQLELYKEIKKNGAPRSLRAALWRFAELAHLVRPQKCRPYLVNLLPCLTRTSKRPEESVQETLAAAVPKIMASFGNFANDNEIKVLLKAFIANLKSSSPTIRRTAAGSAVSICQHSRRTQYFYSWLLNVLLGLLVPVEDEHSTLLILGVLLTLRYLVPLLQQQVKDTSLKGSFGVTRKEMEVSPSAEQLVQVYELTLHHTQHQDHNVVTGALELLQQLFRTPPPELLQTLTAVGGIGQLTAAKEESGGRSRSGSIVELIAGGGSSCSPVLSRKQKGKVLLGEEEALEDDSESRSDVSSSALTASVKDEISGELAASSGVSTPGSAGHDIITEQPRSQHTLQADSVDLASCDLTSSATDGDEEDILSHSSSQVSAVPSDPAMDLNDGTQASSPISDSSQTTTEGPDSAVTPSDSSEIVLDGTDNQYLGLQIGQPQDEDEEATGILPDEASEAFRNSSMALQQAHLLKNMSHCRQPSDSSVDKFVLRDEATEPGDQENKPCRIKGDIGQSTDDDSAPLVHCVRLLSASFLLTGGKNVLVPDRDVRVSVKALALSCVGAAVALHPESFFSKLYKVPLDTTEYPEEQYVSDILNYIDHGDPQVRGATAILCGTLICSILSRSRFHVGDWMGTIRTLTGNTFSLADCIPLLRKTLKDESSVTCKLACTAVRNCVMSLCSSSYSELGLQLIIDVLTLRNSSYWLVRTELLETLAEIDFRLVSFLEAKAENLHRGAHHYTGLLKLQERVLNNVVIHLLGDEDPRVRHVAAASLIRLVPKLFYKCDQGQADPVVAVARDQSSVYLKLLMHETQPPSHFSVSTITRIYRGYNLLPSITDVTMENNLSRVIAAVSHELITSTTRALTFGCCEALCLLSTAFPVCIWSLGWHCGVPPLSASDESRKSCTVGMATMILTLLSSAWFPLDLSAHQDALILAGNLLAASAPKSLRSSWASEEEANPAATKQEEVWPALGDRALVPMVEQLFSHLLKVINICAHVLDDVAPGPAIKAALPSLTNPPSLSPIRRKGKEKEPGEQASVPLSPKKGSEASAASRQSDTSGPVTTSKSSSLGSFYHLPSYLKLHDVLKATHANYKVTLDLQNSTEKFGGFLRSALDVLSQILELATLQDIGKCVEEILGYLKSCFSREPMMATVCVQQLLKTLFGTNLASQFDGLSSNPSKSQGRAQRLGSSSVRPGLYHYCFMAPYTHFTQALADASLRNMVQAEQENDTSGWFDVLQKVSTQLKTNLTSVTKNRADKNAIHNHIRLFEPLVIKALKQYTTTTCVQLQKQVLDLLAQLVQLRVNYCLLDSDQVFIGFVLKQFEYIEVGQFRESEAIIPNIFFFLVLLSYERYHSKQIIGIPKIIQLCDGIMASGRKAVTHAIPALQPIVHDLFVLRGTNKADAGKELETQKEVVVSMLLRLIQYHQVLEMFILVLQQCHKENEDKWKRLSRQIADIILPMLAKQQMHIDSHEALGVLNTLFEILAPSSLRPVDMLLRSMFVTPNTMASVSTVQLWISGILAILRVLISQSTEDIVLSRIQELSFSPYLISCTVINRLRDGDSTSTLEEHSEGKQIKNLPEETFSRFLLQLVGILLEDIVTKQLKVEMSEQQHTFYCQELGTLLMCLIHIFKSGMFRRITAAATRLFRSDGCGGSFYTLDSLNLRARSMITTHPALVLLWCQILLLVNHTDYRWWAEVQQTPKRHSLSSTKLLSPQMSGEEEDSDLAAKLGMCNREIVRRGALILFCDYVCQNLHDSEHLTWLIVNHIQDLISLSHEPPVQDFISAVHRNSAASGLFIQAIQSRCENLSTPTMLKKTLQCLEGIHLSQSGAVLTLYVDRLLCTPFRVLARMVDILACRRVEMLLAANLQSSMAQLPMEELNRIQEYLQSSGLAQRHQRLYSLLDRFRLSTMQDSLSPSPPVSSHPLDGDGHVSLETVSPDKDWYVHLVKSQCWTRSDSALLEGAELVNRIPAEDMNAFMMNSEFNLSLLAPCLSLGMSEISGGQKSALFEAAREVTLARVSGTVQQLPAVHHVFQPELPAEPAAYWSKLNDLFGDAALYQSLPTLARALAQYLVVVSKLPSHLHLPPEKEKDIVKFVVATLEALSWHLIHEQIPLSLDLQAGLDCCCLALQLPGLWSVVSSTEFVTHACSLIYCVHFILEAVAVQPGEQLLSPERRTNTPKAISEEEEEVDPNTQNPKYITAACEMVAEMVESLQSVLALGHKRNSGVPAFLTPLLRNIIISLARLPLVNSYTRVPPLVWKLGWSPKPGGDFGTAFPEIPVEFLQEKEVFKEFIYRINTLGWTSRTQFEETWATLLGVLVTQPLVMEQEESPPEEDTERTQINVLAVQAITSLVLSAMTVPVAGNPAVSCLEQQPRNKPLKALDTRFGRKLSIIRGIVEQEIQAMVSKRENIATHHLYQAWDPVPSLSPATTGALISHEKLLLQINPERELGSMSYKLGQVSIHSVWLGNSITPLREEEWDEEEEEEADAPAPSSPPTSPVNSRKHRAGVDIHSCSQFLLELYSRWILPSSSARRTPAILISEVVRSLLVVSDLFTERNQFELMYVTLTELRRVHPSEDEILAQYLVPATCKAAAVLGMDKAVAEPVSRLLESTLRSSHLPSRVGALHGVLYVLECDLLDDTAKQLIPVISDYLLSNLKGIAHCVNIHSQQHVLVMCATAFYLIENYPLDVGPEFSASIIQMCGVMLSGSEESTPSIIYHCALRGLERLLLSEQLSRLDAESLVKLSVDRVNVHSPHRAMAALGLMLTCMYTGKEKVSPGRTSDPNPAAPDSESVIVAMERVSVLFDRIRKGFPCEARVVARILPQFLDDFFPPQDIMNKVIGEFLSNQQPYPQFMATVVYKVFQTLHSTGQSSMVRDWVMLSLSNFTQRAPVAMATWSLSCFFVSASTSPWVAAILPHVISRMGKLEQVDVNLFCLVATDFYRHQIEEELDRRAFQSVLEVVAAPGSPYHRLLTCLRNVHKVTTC
Pf apPOL inh: Pf-apPOL inhibitors, biochemical, fluorescence; Plasmodium falciparum apicoplast DNA polymerase (apPOL); Recombinant Pf-apPOL, molecular beacon fluorescence, 1.5 h; hit rate 0.25% among 210,000; inhibition, % at 10 µM
Starred values were filed as active, the others as inactive; i = inactive; x = not tested or not shown; ! = repeats disagree. Sampled rows, rich in hits. Any-hit rate of the full collection: about 3.6%. Rule as the data show it: active = inhibition above about 50%; inactive = the rest.

SMILES	mHTT-CaM PPI inh	Pf apPOL inh
COc1ccc(CC(=O)Nc2ccc3c(c2)Cc2ccccc2-3)cc1OC	-3	-2
CN1c2cc(C(=O)NCc3ccc(F)c(Cl)c3)ccc2C(=O)N2CCCCC21 (stereo not drawn)	56*	-4
CC(/C=C1\SC(=O)N(c2ccc(O)cc2)C1=O)=C\c1ccccc1	60*	-4
Cc1ccc(C(=O)N2CCCCC2CCN(C)C)s1 (stereo not drawn)	-1	-2
Oc1ccccc1C(Nc1nccs1)c1ccc2cccnc2c1O (stereo not drawn)	100*	-9
CC1=C(/C=C/c2ccc(Cl)cc2Cl)C(=O)c2ccccc2C1=O	68*	-6
O=C(NCc1cccs1)c1cnn2c3c(cnc12)CCCCCC3	1	4
CC(=O)c1c(-c2ccccc2)c2cc([N+](=O)[O-])ccc2n1C	5	-1
CC(C)CC(C(=O)N1CCOCC1)N1C(=O)C2C3c4ccccc4C(c4ccccc43)C2C1=O (stereo not drawn)	55*	-10
c1csc(C2Nc3cccc4cccc(c34)N2)c1	50*	x
Cc1cccc2c(C(=O)NC3CC3)c3c(nc12)CCC3	-2	-3
COc1cc(/C=C2\C(=O)NN(c3ccc(Cl)c(Cl)c3)C2=O)cc([N+](=O)[O-])c1O	49	-6
COc1cccc2cc(C(N)=O)c(=Nc3ccc(C)cc3)oc12	6	-4
C=CCn1cnc2c1c(=O)n(C1CC1)c(=O)n2-c1ccccc1C	3	1
COc1ccc(OC)c2sc(N(CCCN(C)C)C(=O)c3ccc([N+](=O)[O-])o3)nc12	2	-5
O=S1(=O)N[C@H](Cc2ccccc2)COc2cccc(N3CCN(Cc4ccccc4F)CC3)c21	62*	-6
CCC(=O)N1CCc2c(c(C(=O)NCc3cccc(C)c3)nn2C)C1	26	30
CC(C)(C)c1[nH]nc2c1C(c1ccco1)C(C#N)=C(N)O2 (stereo not drawn)	1	-1
CCOc1ccc(N=c2scc(-c3ccc(S(=O)(=O)N4CCCC4)cc3)n2CC)cc1	4	-3
N#CC1=C(N)Oc2n[nH]c(C34CC5CC(CC(C5)C3)C4)c2C1c1cccs1 (stereo not drawn)	55*	-3
O=C(C=Cc1ccccc1)Oc1ccc2c(c1)OC(=Cc1ccco1)C2=O	79*	6
CCC(C)NC(=O)NCCC1CCN(S(=O)(=O)c2ccc(C)cc2)CC1 (stereo not drawn)	34	1
CCCNC(=O)c1cc2c(n1C)CCN(Cc1cccc(C)c1)C2	23	10
COc1cc(NCc2ccc3c(c2)Cc2ccccc2-3)cc(OC)c1OC	59*	6
O=C1OCCN1C(=O)[C@H]1[C@H](c2ccccc2)C(c2ccc(F)cc2)=NN1c1ccc(Br)cc1	31	-1
SMILES	mHTT-CaM PPI inh	Pf apPOL inh
O=C(Cn1[nH]c2c(cnc3ccc(Cl)cc32)c1=O)Nc1cccc(F)c1	90*	-4
CC1C(=O)N(Cc2cn(Cc3ccco3)nn2)CCS(=O)(=O)N1Cc1ccc(-c2ccc(F)nc2)cc1 (stereo not drawn)	25	1
O=C(/C=C/c1ccc(-c2ccc([N+](=O)[O-])cc2)o1)c1cccs1	9	-6
O=C(NCCc1csc(C2CCCN(C(=O)c3cc4ccccc4[nH]3)C2)n1)C1CC1 (stereo not drawn)	13	-3
Cc1cc(OCC(=O)N2N=C(c3ccccc3)CC2(O)C(F)(F)F)ccc1Cl (stereo not drawn)	100*	-12
O=C(O)c1cc2c3c(c1)C1C=CCC1C(c1ccc(F)cc1)N3CC1CC=CC21 (stereo not drawn)	96*	-2
OCCN(CCO)c1nc(N2CCCCC2)c2nc(N(CCO)CCO)nc(N3CCCCC3)c2n1	x	61*
Cc1ccc2nc(/C(C#N)=C/c3ccc(-c4cc([N+](=O)[O-])ccc4O)o3)[nH]c2c1	56*	-1
C=CCOc1ccc(C(Nc2ccccn2)c2ccc3cccnc3c2O)cc1 (stereo not drawn)	99*	5
O=[N+]([O-])c1c(N2CCCC2)n[nH]c1-c1ccccc1	16	-6
O=C(Nc1cc(F)cc(F)c1)c1c(O)c2cccnc2n(-c2cccc(F)c2)c1=O	-5	-4
CCN1CCN(C(=O)C2COC3(CCCCC3)N2C(=O)c2cccc(F)c2)CC1 (stereo not drawn)	7	-2
Clc1ccc(C=C2c3ccccc3-c3ccccc32)cc1	x	-8
COc1ccc(C2C(C#N)=C(N)N(c3ccccc3C(F)(F)F)C3=C2C(=O)CCC3)cc1 (stereo not drawn)	17	-1
COc1ccc(CCNC(=O)CSC2=NN3CCCC(=O)N=C3S2)cc1OC	0	0
COc1cc(C)c(S(=O)(=O)n2cnc3cc(C)c(C)cc32)cc1C	67*	-3
N#CCC(N)=Nc1sc2c(c1C#N)CCCC2	67*	6
CCSc1sccc1C1C(C#N)=C(N)N(c2ccccc2[N+](=O)[O-])C2=C1C(=O)CCC2 (stereo not drawn)	31	-4
O=C1/C(=C/N(C(=O)c2ccco2)c2ccc([N+](=O)[O-])cc2)Sc2ccccc21	19	32
COc1ccc(CCNC(=O)CCN2N=C(c3ccccc3)CCC2=O)cc1OC	1	-18
CC(C)Oc1ccc(NC(=O)c2ccc([N+](=O)[O-])cc2Cl)cc1	10	-9
CC(=O)c1cccc(NC(=O)c2cc(C(C)(C)C)oc2C)c1	-2	-50
O=C(Nc1cccc2cccnc12)C(=O)Nc1cccc2cccnc12	-2	2
O=C(Nc1ccccc1)C(Cc1c[nH]c2ccccc12)NC(=O)C(c1ccccc1)c1ccccc1 (stereo not drawn)	89*	1
Cc1noc(C)c1S(=O)(=O)N1CCC(CC(=O)NC2CCCCCC2)CC1	0	-5
SMILES	mHTT-CaM PPI inh	Pf apPOL inh
Cc1cccc(C(=O)Nc2c3c(nn2-c2ccccc2C)CSC3)c1	58*	-5
Cc1ccnc(NC(=O)c2cccc(Cl)c2)c1	-12	-6
CC(C)S(=O)(=O)c1ccc(CC(=O)NCC2(c3cccs3)CCOCC2)cc1	-15	-3
CC(=O)N(CCC1(c2ccccc2)CCOC(C)(C)C1)Cc1ccc(N(C)C)cc1 (stereo not drawn)	75*	-4
Cn1cccc1/C=C1\CCC/C(=C\c2cccn2C)C1=O	79*	-3
O=C(c1ccsc1)N1CCN(c2nc(CN3CCCC3)cs2)CC1	4	-3
O=C1/C(=C/c2ccc([N+](=O)[O-])cc2)C=C(c2ccccc2)N1c1ccc(O)cc1	59*	2
COc1ccc(-c2nc(SC)n(C(C)=O)n2)cc1OC	-8	-3
O=C(c1cccnc1)N1CCC(n2nc(-c3ccsc3)ccc2=O)CC1	10	0
Cc1ccc2c(c1)N(Cc1ccc(F)cc1)N=C(C(=O)N1CCCC1)S2(=O)=O	18	-7
COc1ccccc1N1CCN(C(=O)c2ccncc2)CC1	-7	-3
CCOc1ccc(Br)cc1S(=O)(=O)NCc1ccccc1	-6	12
COc1cc(S(=O)(=O)N2CCN(c3ccc(C)c(C)c3)CC2)c(OC)cc1Br	59*	1
CC1CCCCN1CCNC(=O)C1CCN(c2nccnc2Sc2ccccc2)CC1 (stereo not drawn)	2	-2
Fc1cccc(CNc2nnc(-c3nnc(C4CC4)o3)c3ccccc23)c1	14	-4
COc1ccc(Cl)cc1NC(=O)c1cnn2c(C(F)(F)F)cc(-c3ccco3)nc12	1	5
CCCOc1ccc(CN2CCCC2c2c(C)noc2CC)cc1 (stereo not drawn)	-58	1
CC1(C)S[C@@H]2[C@H](NC(=O)COc3ccccc3)C(=O)N2[C@H]1C(=O)OCc1cccc2cccnc12	51*	-2
O=Cc1ccc(OCc2ccc(C(=O)O)cc2)c(I)c1	2	-10
COc1cccc(N2C(=O)C3C4c5ccccc5C(CO)(c5ccccc54)C3C2=O)c1 (stereo not drawn)	11	-1
CCOc1ccccc1CNC(=O)C1CCN(c2nccnc2Oc2ccc(C)cc2)CC1	1	-1
